Potency data for 25 molecules are collected here from PubChem BioAssay (Tox21).

Inconclusive results are not listed. Unmarked numbers belong to inactive results. Active and inactive are the calls of the source. Unless noted, calls come from the whole dose curve; as a rule, active = well fitted curve in the direction sought with a large enough effect in the repeat runs; inconclusive = weak or mixed curves; inactive = no such curve, though single readings can be large; an effect the other way counts as inactive or inconclusive.

The nature of assay [1]: qHTS assay to identify small molecule antagonists of the thyroid receptor (TR) signaling pathway - cell viability counter screen (AID 743064). Note: nearly all actives have a fitted effect of over 50% in size. Note: potency is the fitted concentration of half-maximal effect. The method in brief:
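In-well cytotoxicity read by CellTiter-Fluor (30 min, 37 C) following 23.5 h exposure of GH3 cells bearing a TRE-luciferase sensor. Compounds were added alongside 1 nM (final) T3 to drive TR transactivation.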
In general terms: qHTS replaces the single test concentration by a dilution series.

Assay [2] has as its system thyroid hormone receptor (rat, GH3 cells). The assay is described as follows: qHTS assay to identify small molecule agonists of the thyroid receptor (TR) signaling pathway (AID 743066; calls by dose curve).
Assay [3] is described as follows: qHTS assay to identify small molecule antagonists of the estrogen receptor alpha (ER-alpha) signaling pathway - cell viability counter screen (AID 743074; calls by dose curve;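 note: HEK293 cells carrying ER-alpha-UAS-bla reporter stimulated with 17beta-estradiol; nearly all actives have a fitted effect of over 45% in size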; note: potency is the fitted concentration of half-maximal effect).
A short description of assay [4]: qHTS assay to identify small molecule antagonists of the estrogen receptor alpha (ER-alpha) signaling pathway using the BG1 cell line - cell viability counter screen (AID 743081).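 Note: compound given together with 17beta-estradiol as the ER stimulus; nearly all actives have a fitted effect of over 45% in size.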 Note: potency is the fitted concentration of half-maximal effect.
In another assay the target is Aromatase (Homo sapiens) (UniProt P11511). Nature of the assay: qHTS assay to identify aromatase inhibitors (AID 743083). Note: nearly all actives have a fitted effect of over 55% in size. Note: potency is the fitted concentration of half-maximal effect.
Aromatase (Homo sapiens), sequence (P11511 whole entry, looked up): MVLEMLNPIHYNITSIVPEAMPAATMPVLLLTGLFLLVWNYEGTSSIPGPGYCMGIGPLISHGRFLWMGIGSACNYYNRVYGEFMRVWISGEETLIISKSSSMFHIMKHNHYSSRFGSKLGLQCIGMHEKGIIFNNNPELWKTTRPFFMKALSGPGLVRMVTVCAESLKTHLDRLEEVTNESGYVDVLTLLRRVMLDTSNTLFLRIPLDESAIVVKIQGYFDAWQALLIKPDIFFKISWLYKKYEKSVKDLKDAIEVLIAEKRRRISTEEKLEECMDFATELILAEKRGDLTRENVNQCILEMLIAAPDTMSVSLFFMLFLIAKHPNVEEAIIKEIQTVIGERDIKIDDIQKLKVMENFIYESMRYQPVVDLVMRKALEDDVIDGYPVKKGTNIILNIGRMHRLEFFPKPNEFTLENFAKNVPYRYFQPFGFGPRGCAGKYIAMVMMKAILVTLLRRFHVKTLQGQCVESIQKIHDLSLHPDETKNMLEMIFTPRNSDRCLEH
The target in assay [5] is Estrogen receptor (Homo sapiens) (UniProt P03372). Nature of the assay: qHTS assay to identify small molecule agonists of the estrogen receptor alpha (ER-alpha) signaling pathway (AID 743075; calls by dose curve;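 note: HEK293 GripTite cells with ER-alpha and UAS-driven beta-lactamase reporter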).
Estrogen receptor (Homo sapiens), sequence (P03372 whole entry, looked up): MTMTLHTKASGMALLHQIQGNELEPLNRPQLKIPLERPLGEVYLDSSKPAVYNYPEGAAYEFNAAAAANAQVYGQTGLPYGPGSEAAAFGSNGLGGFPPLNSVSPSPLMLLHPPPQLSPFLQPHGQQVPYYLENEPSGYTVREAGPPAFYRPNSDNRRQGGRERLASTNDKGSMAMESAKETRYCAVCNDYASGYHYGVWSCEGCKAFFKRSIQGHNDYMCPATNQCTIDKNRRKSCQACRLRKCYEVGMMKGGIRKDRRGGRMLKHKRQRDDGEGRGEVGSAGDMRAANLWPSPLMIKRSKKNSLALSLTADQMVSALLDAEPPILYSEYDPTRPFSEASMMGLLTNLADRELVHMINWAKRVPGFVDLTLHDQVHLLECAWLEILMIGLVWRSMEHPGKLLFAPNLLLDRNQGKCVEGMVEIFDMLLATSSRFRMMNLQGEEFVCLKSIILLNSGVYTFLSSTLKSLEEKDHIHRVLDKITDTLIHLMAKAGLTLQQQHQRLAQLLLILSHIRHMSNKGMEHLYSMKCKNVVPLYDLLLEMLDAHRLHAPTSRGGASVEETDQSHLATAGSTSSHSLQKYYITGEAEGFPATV
Assay [6] is described as follows: qHTS assay to identify small molecule antagonists of the estrogen receptor alpha (ER-alpha) signaling pathway using the BG1 cell line (AID 743080; calls by dose curve;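 note: BG1 cells stimulated with 17beta-estradiol alongside compound; nearly all actives have a fitted effect of over 25% in size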; note: potency is the fitted concentration of half-maximal effect). In a few lines:
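BG1Luc4E2, endogenous ER-alpha, 4xERE-luc; 5 d charcoal-stripped FBS, phenol red free; 24 h plating; cpd + 17beta-estradiol 21.5 h, 37 C/5% CO2; CellTiter-Fluor viability 30 min, then ONE-Glo luciferase 30 min RT.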

The nature of assay [7]: qHTS assay to identify small molecule antagonists of the thyroid receptor (TR) signaling pathway (AID 743065). Note: nearly all actives have a fitted effect of over 55% in size. Note: potency is the fitted concentration of half-maximal effect. In a few lines:
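Antagonism measured as loss of luciferase signal in GH3 cells stably carrying a TRE-luciferase reporter, co-treated with compound and T3 (1 nM final) for 23.5 h at 37 C. Viability was read in the same well by CellTiter-Fluor.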

For assay [8], the target named is Estrogen receptor (Homo sapiens) (UniProt P03372). Nature of the assay: qHTS assay to identify small molecule antagonists of the estrogen receptor alpha (ER-alpha) signaling pathway (AID 743069; active = well fitted curve in the direction sought with a large enough effect in the signal ratio in the repeat runs, not every such curve was filed as active; the % refers to the signal ratio; note: potency is the fitted concentration of half-maximal effect). In a few lines:
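Antagonist mode: compounds in DMSO were co-added with 17beta-estradiol to ER-alpha-bla HEK293 cells (2% charcoal-stripped serum) and left 18 h at 37C. Reporter inhibition was measured as FRET fluorescence after 2 h LiveBLAzer substrate at room temperature.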

Assay [9] has the same target. Nature of the assay: qHTS assay to identify small molecule agonists of the estrogen receptor alpha (ER-alpha) signaling pathway using the BG1 cell line (AID 743079). Note: nearly all actives have a fitted effect of over 20% in size. Note: potency is the fitted concentration of half-maximal effect.

Regarding `Cc1cc(CCC(=O)OCCOCCOCCOC(=O)CCc2cc(C)c(O)c(C(C)(C)C)c2)cc(C(C)(C)C)c1O`, the Potency entry (in assay [1]; in assay [2]; in assay [3]; in assay [4]; with Aromatase (Homo sapiens)) was “inactive” throughout.

Consider `CCC(=O)OCc1ccc(OC)cc1`, for which the Potency result in [1], in assay [2], in assay [3] and in assay [4] was “inactive” in each case.

For the molecule `COc1ccc(-c2cc(=S)ss2)cc1`, the Potency result (in [1]; in [2]; in assay [3]; in assay [5]; in assay [4]; with Aromatase (Homo sapiens)) was “inactive” each time.

On to `CCN(CC)c1ccc(C(=C2C=CC(=[N+](CC)CC)C=C2)c2ccc(S(=O)(=O)O)cc2S(=O)(=O)[O-])cc1`, for which the Potency result in [1] and in assay [2] was “inactive” throughout. Further, the Potency in assay [3] was 24.5 µM (active); in assay [4], 30.6 µM (active); with Aromatase (Homo sapiens), 9.69 µM (active).

In the case of `O=C(O)CN1C(=O)c2cccc3cccc(c23)C1=O`, the Potency entry (in assay [1]; in assay [2]; in assay [3]; in [4]; with Aromatase (Homo sapiens)) was “inactive” each time.

Consider `Nc1nc(-c2ccc([N+](=O)[O-])cc2)cs1`, for which the Potency entry (in [1]; in assay [2]; in assay [3]; in assay [4]; in the assay with Aromatase (Homo sapiens)) was “inactive” each time.

In the case of `CC(C)(C)C(O)/C=C/c1ccc2c(c1)OCO2` (centres undefined), the Potency entry (in assay [1]; in assay [2]; in assay [3]; in assay [5]; in assay [6]; in the assay with Aromatase (Homo sapiens)) was “inactive” throughout.

Take `CC/C=C\C/C=C\C/C=C\CCCCCCCC(=O)OCC`: the Potency result in [1], in [2], in assay [3] and in [4] was “inactive” in each case.

As for `CCCCCCCCCCCCCC(=O)OCC(O)CO` (centres undefined), the Potency entry (in assay [1]; in assay [2]; in [3]; in assay [4]; in the assay with Aromatase (Homo sapiens)) was “inactive” throughout.

As for `O=C1OC[C@H](Cc2cccc(O)c2)[C@H]1Cc1cccc(O)c1`, the Potency entry (in assay [1]; in [2]; in assay [3]; in [4]; with Aromatase (Homo sapiens)) was “inactive” throughout.

Consider `CC(C)C(O)C(C)(C)CO` (centres undefined), for which the Potency entry in assay [7], in [2], in assay [8], in assay [3], in [5] and in assay [9] was “inactive” each time. The Potency entry (in assay [6]; in assay [4]; with Aromatase (Homo sapiens)) was “inactive” in each case.

On to `FC(F)(F)C(F)(F)C(F)(F)C(F)(F)CCI`, for which the Potency result (in [1]; in [8]; in assay [3]; in assay [5]; in assay [4]; in the assay with Aromatase (Homo sapiens)) was “inactive” each time. For the same molecule, the Potency in assay [9] was 27.9 µM (active).

Take `CCOC(=O)C(C)O` (centres undefined): the Potency result in assay [1], in assay [8], in assay [3], in [5], in assay [9] and in assay [6] was “inactive” throughout. Besides, the Potency entry with Aromatase (Homo sapiens) was “inactive”.

On to `CCN(CC)CCOc1ccccc1C(=O)CCc1ccccc1`, for which, in assay [7], the Potency is 26.6 µM (active). Besides, the Potency entry in [2], in assay [8], in assay [3], in assay [5], in [9] and in [6] was “inactive” each time. The Potency entry (in assay [4]; in the assay with Aromatase (Homo sapiens)) was “inactive” throughout.

`Cc1cccc(C)c1NC(=O)c1cc(S(N)(=O)=O)c(Cl)cc1O`: the Potency result (in assay [1]; in [2]; in assay [4]; with Aromatase (Homo sapiens)) was “inactive” each time.

As to `Cc1ccc(NC(=O)N(C)C)cc1NC(=O)N(C)C`, the Potency entry in assay [7], in assay [2], in [8], in assay [3], in assay [5] and in [9] was “inactive” each time. The Potency entry (in assay [6]; in [4]; in the assay with Aromatase (Homo sapiens)) was “inactive” each time.

`CC(CCc1ccc(O)cc1)NCCc1ccc(O)c(O)c1` (centres undefined): the Potency result in assay [1], in [3], in assay [5], in assay [9] and in assay [4] was “inactive” throughout.

Turning to `O=C(O)CCC(=O)OC[C@@H](NC(=O)C(Cl)Cl)[C@H](O)c1ccc([N+](=O)[O-])cc1`, the Potency result (in assay [1]; in assay [2]; in assay [3]; in assay [4]; with Aromatase (Homo sapiens)) was “inactive” in each case.

Turning to `COC(=O)C1=C(C)NC(C)=C(C(=O)OC(C)(C)CN(C)CCC(c2ccccc2)c2ccccc2)C1c1cccc([N+](=O)[O-])c1` (centres undefined), the Potency in assay [1] was 8.41 µM (active); in assay [8] it was 10.7 µM [inhibitor] (active); in [6], 26.6 µM (active); with Aromatase (Homo sapiens), 18.8 µM (active). In addition, the Potency entry in [5] and in assay [4] was “inactive” in each case.

As for `C=CC(=O)O`, the Potency result in assay [7], in assay [2], in assay [8], in [3], in assay [5] and in assay [9] was “inactive” throughout. The Potency result (in [6]; in assay [4]; with Aromatase (Homo sapiens)) was “inactive” each time.

For `C=C(C)c1ccccc1`, the Potency result in assay [1], in assay [2], in [3] and in [4] was “inactive” throughout.

Regarding `CNCc1ccc(NC(=O)c2c[nH]c3c2C(=O)CCC3)cc1`, the Potency entry (in assay [1]; in assay [2]; in [3]; in [4]; with Aromatase (Homo sapiens)) was “inactive” throughout.

On to `O=C(O)c1cc(Cl)cc(Cl)c1O`, for which the Potency result (in [1]; in assay [2]; in assay [3]; in assay [4]; with Aromatase (Homo sapiens)) was “inactive” in each case.

Regarding `CC(C)OC(=O)c1ccccc1C(=O)OC(C)C`, the Potency result (in [1]; in [8]; in assay [5]; in assay [9]; in assay [4]; in the assay with Aromatase (Homo sapiens)) was “inactive” in each case.

Regarding `O=C(c1ccccc1)C1CCC1`, the Potency result in [7], in [2], in [8], in [3], in assay [5] and in assay [9] was “inactive” each time. The Potency entry (in assay [6]; in assay [4]; in the assay with Aromatase (Homo sapiens)) was “inactive” each time.
